The values below come from PubChem BioAssay (Tox21).

Inconclusive results are not listed. Where a call stands in place of a potency, no number is given. Activity calls are given as the source filed them. Calls follow the shape of the dose curve; as a rule, active = well fitted cell-killing curve with a large enough effect in the repeat runs; inconclusive = weak or mixed curves; inactive = no such curve, though single readings can be large or run the other way.
Potency is read from the fitted curve at half-maximal effect.

A short description of the assay: qHTS assay to identify small molecule antagonists of the androgen receptor (AR) signaling pathway - cell viability counter screen (AID 743033; also: nearly all actives have a fitted effect of over 45% in size). Conditions: AR-bla HEK293 viability, CellTiter-Glo luminescence, 16 h; series mostly up to 58.5 µM. The text has this: National Center for Advancing Translational Sciences [NCATS]
NIH Chemical Genomics Center [NCGC]
U.S. Environmental Protection Agency [EPA]
National Institutes of Environmental Health Sciences [NIEHS]
National Toxicology Program [NTP]
U.S. Food and Drug Administration [FDA]
Androgen receptor (AR), a nuclear hormone receptor, plays a critical role in AR-dependent prostate cancer and other androgen related diseases. Endocrine disrupting chemicals (EDCs) and their interactions with steroid hormone receptors like AR may cause disruption of normal endocrine function as well as interfere with metabolic homeostasis, reproduction, developmental and behavioral functions. To identify the compounds that inhibit AR signaling, GeneBLAzer AR-UAS-bla-GripTite cell line (Invitrogen, Carlsbad, CA, USA) containing a beta-lactamase reporter gene under control of an Upstream Activator Sequence (UAS) stably integrated into HEK293 cells was used to screen the Tox21 10K compound library. The cytotoxicity of the Tox21 compound library against the AR-bla cell line was tested in parallel by measuring the cell viability using CellTiter-Glo assay in the same wells.
Tox21 Assay Protocol Summary:
AR-bla cells were dispensed at 2,000 cells/5 uL of assay medium per well into black wall/clear-bottom 1536-well plates using a Multidrop Combi (ThermoFisher Scientific, Waltham, MA) dispenser. After the assay plates were incubated at a 37C and 5% CO2 for 4 hr, 23 nL of compounds dissolved in DMSO, positive controls or DMSO only was transferred to the assay plate by a Pintool station (Kalypsys, San Diego, CA), followed by addition of 1 uL of agonist (R1881) in culture medium using a Bioraptr Flying Reagent Dispenser (FRD) workstation (Beckman Coulter, Indianapolis, IN, USA). The plates were incubated at a 37C and 5% CO2 for 16 h. After 1 uL of LiveBLAzerTM B/G FRET substrate was added using a Bioraptr FRD, the plates were incubated at room temperature for 2 h and fluorescence intensity was measured by an Envision plate reader (PerkinElmer, Shelton, CT). For cell viability readout that measures cytotoxicity, 4 ul/well of CellTiter-Glo reagent was added into the assay plates using a Bioraptr FRD. After 30 min incubation at room temperature, the luminescence intensity in the plates was measured using a ViewLux (PerkinElmer) plate reader.
For orientation: Quantitative high-throughput screening tests each substance at several concentrations.
As for `CC(C)[C@@H]1CC[C@@H](C)C[C@H]1OC(=O)c1ccccc1O`, the Potency result is “inactive”. Then `CCCC1([C@H](O)C/C=C/[C@H]2[C@H](O)CC(=O)[C@@H]2CCCCCCC(=O)OC)CCC1`, with 16.9 µM (active); and `CC(=O)O[C@]1(C(C)=O)CC[C@H]2[C@@H]3CCC4=CC(=O)CC[C@]4(C)[C@@]3(F)[C@@H](O)C[C@@]21C`, with “inactive”; and `O=S(=O)(O)Oc1ccc(C(c2ccc(OS(=O)(=O)O)cc2)c2ccccn2)cc1`, with “inactive”. `CCCCC(C)(O)C/C=C/[C@H]1[C@H](O)CC(=O)[C@@H]1CCCCCCC(=O)OC` (stereo not given in full): the Potency result is “inactive”. In the case of `C=CCN1CCCC1CNC(=O)c1cc(S(N)(=O)=O)cc(OC)c1OC` (stereo not given) it was “inactive”; in that of `COc1ccccc1N1CCN(CCCC(=O)c2ccc(F)cc2)CC1`, “inactive”. Turning to `CCCCCCCCCCCCCC[n+]1ccc(C)cc1`, the Potency was 6.01 µM (active).

Regarding `C/C=C1\NC(=O)[C@H]2CSSCC/C=C/[C@H](CC(=O)N[C@H](C(C)C)C(=O)N2)OC(=O)C(C(C)C)NC1=O` (stereo not given in full), the Potency was 4.77 µM (active). On to `O=C(O)CO.[NH2-].[NH2-].[Pt+2]`, for which the Potency result is “inactive”. Take `Cc1c(O)cc2c(c1C)O[C@](C)(CCC[C@H](C)CCC[C@H](C)CCCC(C)C)CC2`: the Potency result is “inactive”. Then `Nc1nc2[nH]cc(CCc3ccc(C(=O)N[C@@H](CCC(=O)O)C(=O)O)cc3)c2c(=O)[nH]1`, with “inactive”; and `CCC(C)[C@@H](N)C(=O)O` (stereo not given in full), with “inactive”; and `CS(=O)(=O)OCCCNCCCOS(C)(=O)=O`, with “inactive”.

As to `CCC(=O)O[C@@H]1CC(=O)O[C@H](C)C/C=C/C=C/[C@H](O)[C@H](C)C[C@H](CC=O)[C@H](O[C@@H]2O[C@H](C)[C@@H](O[C@H]3C[C@@](C)(O)[C@@H](OC(=O)CC)[C@H](C)O3)[C@H](N(C)C)[C@H]2O)[C@H]1OC`, the Potency result was “inactive”.

`NC(=O)C[C@@H](N)C(=O)O`: the Potency result is “inactive”. In the case of `Cc1c(N)nc(C(CC(N)=O)NCC(N)C(N)=O)nc1C(=O)NC(C(=O)NC(C)C(O)C(C)C(=O)NC(C(=O)NCCc1nc(-c2nc(C(=O)NCCCN[C@@H](C)c3ccccc3)cs2)cs1)C(C)O)C(O[C@@H]1O[C@@H](CO)[C@@H](O)[C@H](O)[C@@H]1O[C@H]1O[C@H](CO)[C@@H](O)[C@H](OC(N)=O)[C@@H]1O)c1cnc[nH]1` (stereo not given in full) it was “inactive”; in that of `O=C1NC(=O)[C@H]2[C@@H]1[C@@H]1C=C[C@H]2C1`, “inactive”. In the case of `Cc1nc(NS(=O)(=O)c2ccc(N)cc2)nc(C)c1Br` it was “inactive”; in that of `CCC(Oc1ccccc1)C(=O)N[C@@H]1C(=O)N2[C@@H]1SC(C)(C)[C@@H]2C(=O)O` (stereo not given in full), “inactive”. In the case of `C#CCOc1ccc2c(C)cc(=O)oc2c1` it was “inactive”.

On to `CCCC(=O)Nc1c(I)cc(I)c(CC(CC)C(=O)O)c1I` (stereo not given), for which the Potency result is “inactive”.

As for `O=C(NNCNNC(=O)c1ccncc1)c1ccncc1`, the Potency entry is “inactive”.

On to `COc1cc(Br)c(C[N+]2(CCOCCC3CCC4CC3C4(C)C)CCOCC2)cc1OC` (stereo not given), for which the Potency entry was “inactive”. Then `CC1CC(OC(=O)C(O)c2ccccc2)CC(C)(C)C1` (stereo not given), with “inactive”. Then `CCC(Cc1c(I)cc(I)c(O)c1I)C(=O)O` (stereo not given), with “inactive”; and `CCC(C)C(C(=O)OCC[N+](C)(CC)CC)c1ccccc1` (stereo not given), with “inactive”; and `CCCCCCC(=O)O[C@H]1CC[C@H]2[C@@H]3CCc4cc(O)ccc4[C@H]3CC[C@]12C`, with “inactive”.

Turning to `CO[C@H]1C[C@@H]2CC[C@@H](C)[C@@](O)(O2)C(=O)C(=O)N2CCCC[C@H]2C(=O)O[C@H]([C@H](C)C[C@@H]2CC[C@@H](OCCO)[C@H](OC)C2)CC(=O)[C@H](C)/C=C(\C)[C@@H](O)[C@@H](OC)C(=O)[C@H](C)C[C@H](C)/C=C/C=C/C=C/1C`, the Potency result is “inactive”. In the case of `CCCCC(O)c1ccccc1` (stereo not given) it was “inactive”; in that of `C=C1CC2C3CCC4=CC(=O)C=C[C@]4(C)[C@@]3(F)[C@@H](O)C[C@]2(C)[C@@]1(O)C(=O)COC(C)=O` (stereo not given in full), “inactive”; in that of `CC(=O)O[C@H]1CC[C@@]2(C)C(=CC[C@H]3[C@@H]4CC[C@H](C(C)=O)[C@@]4(C)CC[C@@H]32)C1`, “inactive”.

As to `NC(=O)Oc1ccc(Cc2ccccc2)cc1`, the Potency entry is “inactive”. Then `OC[C@H]1O[C@@H](O[C@H]2[C@H](O)[C@@H](O)[C@H](O)O[C@@H]2CO)[C@H](O)[C@@H](O)[C@@H]1O`, with “inactive”; and `Cc1nnc(C(C)C)n1C1C[C@H]2CC[C@@H](C1)N2CC[C@H](NC(=O)C1CCC(F)(F)CC1)c1ccccc1` (stereo not given in full), with “inactive”; and `CC(C)(C)CC(C)(C)c1cc(Cc2cc(C(C)(C)CC(C)(C)C)cc(-n3nc4ccccc4n3)c2O)c(O)c(-n2nc3ccccc3n2)c1`, with “inactive”.

Consider `CCOC(=O)Cc1cccc(-c2cc(CCCCCCc3ccc(O[C@H]4O[C@H](COC(C)=O)[C@@H](OC(C)=O)[C@H](OC(C)=O)[C@@H]4OC(C)=O)c(-c4cccc(CC(=O)OCC)c4)c3)ccc2O[C@H]2O[C@H](COC(C)=O)[C@@H](OC(C)=O)[C@H](OC(C)=O)[C@@H]2OC(C)=O)c1`, for which the Potency entry was “inactive”. In the case of `c1ccc2cc(C3=NCCN3)ccc2c1` it was “inactive”.

Regarding `COc1ccc2cc([C@H](C)CO)ccc2c1`, the Potency result is “inactive”. Take `COc1cc2c(cc1OC)[C@@H](c1ccccc1)CN(C)CC2`: the Potency entry is “inactive”.
